The record followed here is PubChem BioAssay (EPA / NIEHS).

By AC50 is commonly meant the concentration giving half of the maximal activity seen.

SMILES strings stand for the structures. The source made the active and inactive calls. How the source made its calls: active means hit-call score of the fitted dose curve at least 0.9, where 1 is the maximum; inactive means score below 0.9.

What all share (conditions): mRNA level, 48 h; actives raise or lower the signal
Read-out in assay [1]: Tumor necrosis factor receptor superfamily member 6 (Homo sapiens) (UniProt P25445)
Nature of the assay: LTEA_HepaRG_FAS: Life Technologies and Expression Analysis (LTEA) Assay for Fas cell surface death receptor (FAS) using HepaRG (AID 2283447). The method in brief: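 Differentiated human HepaRG cells, pre-cultured 48 h, were exposed in duplicate for 48 h to 8-point half-log concentrations (top 100 uM, 0.5% DMSO) in serum-free induction medium; FAS mRNA measured by qRT-PCR, normalized to ACTB/GAPDH/POLR2A, bidirectional fit versus DMSO.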

Read-out in assay [2]: Fatty acid synthase (Homo sapiens) (UniProt P49327)
Nature of the assay: LTEA_HepaRG_FASN: Life Technologies and Expression Analysis (LTEA) Assay for Fatty Acid Synthase (FASN) using HepaRG (AID 2283448). The method in brief: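 Transcript-level assay: HepaRG liver cells are treated for 48 h across an eight-point range topping at 100 uM, and FASN mRNA, normalized to three housekeeping genes, is compared with DMSO controls in both directions.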

Read-out in assay [3]: Cyclin D2 (CCND2), CCND2 (gene 894)
Nature of the assay: LTEA_HepaRG_CCND2: Life Technologies and Expression Analysis (LTEA) Assay for Cyclin D2 (CCND2) using HepaRG (AID 2283449).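 Further: CCND2 transcript measured by TaqMan qRT-PCR and normalised to three housekeeping genes.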 The method, boiled down: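 Differentiated human HepaRG cells were exposed for 48 h in serum-free induction medium to eight half-log concentrations topping at 100 uM (0.5% DMSO vehicle). CCND2 mRNA was quantified by TaqMan qRT-PCR, normalised to ACTB, GAPDH and POLR2A, and fitted bidirectionally against DMSO.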

Read-out in assay [4]: Cyclin Dependent Kinase Inhibitor 1A (CDKN1A), CDKN1A (gene 1026)
Nature of the assay: LTEA_HepaRG_CDKN1A: Life Technologies and Expression Analysis (LTEA) Assay for Cyclin Dependent Kinase Inhibitor 1A (CDKN1A) using HepaRG (AID 2283450). The method in brief: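 HepaRG, 48 h dosing, 8-pt half-log series from 100 uM top, 0.5% DMSO vehicle, duplicates. Readout: TaqMan qRT-PCR of CDKN1A transcript, housekeeping-normalized (ACTB, GAPDH, POLR2A). Up/down curve fit relative to DMSO.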

Read-out in assay [5]: catalase (CAT), CAT (gene 847)
Nature of the assay: LTEA_HepaRG_CAT: Life Technologies and Expression Analysis (LTEA) Assay for catalase (CAT) using HepaRG (AID 2283452). The method in brief: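 Differentiated HepaRG cells in serum-free induction medium were dosed 48 h in duplicate, eight half-log concentrations from 100 uM in 0.5% DMSO. Transcript measured by TaqMan qRT-PCR, normalised to ACTB/GAPDH/POLR2A, fitted bidirectionally against DMSO.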

Read-out in assay [6]: flavin-containing dimethylaniline monooxygenases 3 (FMO3), FMO3 (gene 2328)
Nature of the assay: LTEA_HepaRG_FMO3: Life Technologies and Expression Analysis (LTEA) Assay for flavin-containing dimethylaniline monooxygenases 3 (FMO3) using HepaRG (AID 2283453). The method, boiled down: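 HepaRG, 48 h exposure, 8-pt half-log series from 100 uM, 0.5% DMSO vehicle, duplicates; FMO3 transcript by Fluidigm TaqMan qRT-PCR, housekeeping-normalized; gain/loss fit vs DMSO.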

Read-out in assay [7]: Cytochrome P450 (CYP1A1), CYP1A1 (gene 1543)
Nature of the assay: LTEA_HepaRG_CYP1A1: Life Technologies and Expression Analysis (LTEA) Assay for Cytochrome P450 (CYP1A1) using HepaRG (AID 2283454). The method in brief:
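qRT-PCR read-out: CYP1A1 transcript normalized to three housekeeping genes, fitted bidirectionally against 0.5% DMSO vehicle baseline. Human HepaRG cells, 48 h chemical exposure, 8-point half-log series topping at 100 uM.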

Read-out in assay [8]: CFLAR gene, CFLAR (gene 8837)
Nature of the assay: LTEA_HepaRG_CFLAR: Life Technologies and Expression Analysis (LTEA) Assay for CFLAR gene using HepaRG (AID 2283455). The method in brief: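 HepaRG cells were plated for 48 h, switched to serum-free induction medium, then exposed in duplicate for 48 h to 8 concentrations (top 100 uM, half-log steps, 0.5% DMSO). CFLAR mRNA was measured by qRT-PCR, normalized to ACTB, GAPDH and POLR2A.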

Read-out in assay [9]: Forkhead box O1 (FOXO1), FOXO1 (gene 2308)
Nature of the assay: LTEA_HepaRG_FOXO1: Life Technologies and Expression Analysis (LTEA) Assay for Forkhead box O1 (FOXO1) using HepaRG (AID 2283456). The method, boiled down: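 Differentiated human HepaRG cells in serum-free induction medium were exposed in duplicate for 48 h to eight half-log concentrations (top 100 uM, 0.5% DMSO). FOXO1 mRNA was measured by TaqMan qRT-PCR, normalised to ACTB, GAPDH and POLR2A, and fitted bidirectionally against DMSO.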

Read-out in assay [10]: growth arrest and DNA damage 45 (GADD45A), GADD45A (gene 1647)
Nature of the assay: LTEA_HepaRG_GADD45A: Life Technologies and Expression Analysis (LTEA) Assay for growth arrest and DNA damage 45 (GADD45A) using HepaRG (AID 2283458). The method in brief: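 Human HepaRG liver cells are treated in duplicate for 48 h with chemicals in 0.5% DMSO, highest concentration 100 uM. Expression is read by qRT-PCR and analyzed in both directions against vehicle.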

Read-out in assay [11]: Forkhead box O3 (FOXO3), FOXO3 (gene 2309)
Nature of the assay: LTEA_HepaRG_FOXO3: Life Technologies and Expression Analysis (LTEA) Assay for Forkhead box O3 (FOXO3) using HepaRG (AID 2283459). The method, boiled down:
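Differentiated human HepaRG cells in serum-free induction medium were exposed in duplicate for 48 h to eight half-log concentrations up to 100 uM in 0.5% DMSO. FOXO3 mRNA was quantified by qRT-PCR, normalized to ACTB, GAPDH and POLR2A, with bidirectional fitting versus DMSO.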

Read-out in assay [12]: ABC Transporter (ABCB1), ABCB1 (gene 5243)
Nature of the assay: LTEA_HepaRG_ABCB1: Life Technologies and Expression Analysis (LTEA) Assay for ABC Transporter (ABCB1) using HepaRG (AID 2283460). The method in brief:
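Differentiated human HepaRG cells, plated 48 h then switched to serum-free induction medium, were exposed in duplicate to eight half-log concentrations up to 100 uM in 0.5% DMSO for 48 h. ABCB1 mRNA was measured by TaqMan qRT-PCR, normalized to ACTB/GAPDH/POLR2A.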

Read-out in assay [13]: growth arrest and DNA damage 45 (GADD45B), GADD45B (gene 4616)
Nature of the assay: LTEA_HepaRG_GADD45B: Life Technologies and Expression Analysis (LTEA) Assay for growth arrest and DNA damage 45 (GADD45B) using HepaRG (AID 2283461). The method, boiled down: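 qRT-PCR read-out (Fluidigm TaqMan, housekeeping-normalized) of mRNA change in human HepaRG cells after 48 h chemical exposure; 8-point curve, top 100 uM, half-log steps, 0.5% DMSO vehicle; gain or loss fitted relative to DMSO baseline.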

Read-out in assay [14]: ABC Transporter (ABCC3), ABCC3 (gene 8714)
Nature of the assay: LTEA_HepaRG_ABCC3: Life Technologies and Expression Analysis (LTEA) Assay for ABC Transporter (ABCC3) using HepaRG (AID 2283462). The method in brief:
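qRT-PCR read-out of ABCC3 transcript, normalized to three housekeeping genes (ACTB, GAPDH, POLR2A), after 48 h chemical exposure of human HepaRG cells. Eight half-log concentrations, highest 100 uM, in 0.5% DMSO; gain or loss fitted relative to DMSO baseline.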

Read-out in assay [15]: ABC Transporter (ABCB11), ABCB11 (gene 8647)
Nature of the assay: LTEA_HepaRG_ABCB11: Life Technologies and Expression Analysis (LTEA) Assay for ABC Transporter (ABCB11) using HepaRG (AID 2283463). The method, boiled down:
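Differentiated human HepaRG cells were exposed for 48 h in serum-free induction medium to eight half-log concentrations up to 100 uM in 0.5% DMSO. ABCB11 mRNA was quantified by qRT-PCR, normalized to ACTB, GAPDH and POLR2A, and fitted bidirectionally versus DMSO.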

Read-out in assay [16]: Broad substrate specificity ATP-binding cassette transporter ABCG2 (Homo sapiens) (UniProt Q9UNQ0)
Nature of the assay: LTEA_HepaRG_ABCG2: Life Technologies and Expression Analysis (LTEA) Assay for ABC Transporter (ABCG2) using HepaRG (AID 2283465). The method, boiled down:
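Differentiated HepaRG cells in serum-free induction medium were exposed for 48 h, in duplicate, to eight half-log concentrations up to 100 uM in 0.5% DMSO. ABCG2 mRNA was measured by TaqMan qRT-PCR, normalized to ACTB, GAPDH and POLR2A, and fitted bidirectionally versus DMSO.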

Read-out in assay [17]: ATP-citrate lyase (ACLY), ACLY (gene 47)
Nature of the assay: LTEA_HepaRG_ACLY: Life Technologies and Expression Analysis (LTEA) Assay for ATP-citrate lyase (ACLY) using HepaRG (AID 2283466). The method, boiled down: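 Differentiated human HepaRG cells in serum-free induction medium exposed 48 h, in duplicate, to eight half-log concentrations from 100 uM top in 0.5% DMSO; ACLY mRNA measured by qRT-PCR, normalized to ACTB, GAPDH, POLR2A, fitted bidirectionally versus DMSO.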

Read-out in assay [18]: ABC Transporter (ABCC2), ABCC2 (gene 1244)
Nature of the assay: LTEA_HepaRG_ABCC2: Life Technologies and Expression Analysis (LTEA) Assay for ABC Transporter (ABCC2) using HepaRG (AID 2283464). The method in brief:
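qRT-PCR (TaqMan, Fluidigm array) read-out of ABCC2 mRNA, normalized to three housekeeping genes. Differentiated HepaRG cells were treated 48 h in serum-free induction medium with 8-point half-log series from 100 uM in 0.5% DMSO; curves fitted bidirectionally relative to DMSO.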

Read-out in assay [19]: Cyclin D1 (CCND1), CCND1 (gene 595)
Nature of the assay: LTEA_HepaRG_CCND1: Life Technologies and Expression Analysis (LTEA) Assay for Cyclin D1 (CCND1) using HepaRG (AID 2283451). The method in brief: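 qRT-PCR (Fluidigm 96.96 array) read-out of transcript level, housekeeping-normalized (ACTB/GAPDH/POLR2A). HepaRG cells, 48 h chemical exposure, 8-point half-log series from 100 uM, 0.5% DMSO vehicle; gain or loss relative to DMSO baseline.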

Chain of Fatty acid synthase (Homo sapiens) (P49327 whole entry, looked up): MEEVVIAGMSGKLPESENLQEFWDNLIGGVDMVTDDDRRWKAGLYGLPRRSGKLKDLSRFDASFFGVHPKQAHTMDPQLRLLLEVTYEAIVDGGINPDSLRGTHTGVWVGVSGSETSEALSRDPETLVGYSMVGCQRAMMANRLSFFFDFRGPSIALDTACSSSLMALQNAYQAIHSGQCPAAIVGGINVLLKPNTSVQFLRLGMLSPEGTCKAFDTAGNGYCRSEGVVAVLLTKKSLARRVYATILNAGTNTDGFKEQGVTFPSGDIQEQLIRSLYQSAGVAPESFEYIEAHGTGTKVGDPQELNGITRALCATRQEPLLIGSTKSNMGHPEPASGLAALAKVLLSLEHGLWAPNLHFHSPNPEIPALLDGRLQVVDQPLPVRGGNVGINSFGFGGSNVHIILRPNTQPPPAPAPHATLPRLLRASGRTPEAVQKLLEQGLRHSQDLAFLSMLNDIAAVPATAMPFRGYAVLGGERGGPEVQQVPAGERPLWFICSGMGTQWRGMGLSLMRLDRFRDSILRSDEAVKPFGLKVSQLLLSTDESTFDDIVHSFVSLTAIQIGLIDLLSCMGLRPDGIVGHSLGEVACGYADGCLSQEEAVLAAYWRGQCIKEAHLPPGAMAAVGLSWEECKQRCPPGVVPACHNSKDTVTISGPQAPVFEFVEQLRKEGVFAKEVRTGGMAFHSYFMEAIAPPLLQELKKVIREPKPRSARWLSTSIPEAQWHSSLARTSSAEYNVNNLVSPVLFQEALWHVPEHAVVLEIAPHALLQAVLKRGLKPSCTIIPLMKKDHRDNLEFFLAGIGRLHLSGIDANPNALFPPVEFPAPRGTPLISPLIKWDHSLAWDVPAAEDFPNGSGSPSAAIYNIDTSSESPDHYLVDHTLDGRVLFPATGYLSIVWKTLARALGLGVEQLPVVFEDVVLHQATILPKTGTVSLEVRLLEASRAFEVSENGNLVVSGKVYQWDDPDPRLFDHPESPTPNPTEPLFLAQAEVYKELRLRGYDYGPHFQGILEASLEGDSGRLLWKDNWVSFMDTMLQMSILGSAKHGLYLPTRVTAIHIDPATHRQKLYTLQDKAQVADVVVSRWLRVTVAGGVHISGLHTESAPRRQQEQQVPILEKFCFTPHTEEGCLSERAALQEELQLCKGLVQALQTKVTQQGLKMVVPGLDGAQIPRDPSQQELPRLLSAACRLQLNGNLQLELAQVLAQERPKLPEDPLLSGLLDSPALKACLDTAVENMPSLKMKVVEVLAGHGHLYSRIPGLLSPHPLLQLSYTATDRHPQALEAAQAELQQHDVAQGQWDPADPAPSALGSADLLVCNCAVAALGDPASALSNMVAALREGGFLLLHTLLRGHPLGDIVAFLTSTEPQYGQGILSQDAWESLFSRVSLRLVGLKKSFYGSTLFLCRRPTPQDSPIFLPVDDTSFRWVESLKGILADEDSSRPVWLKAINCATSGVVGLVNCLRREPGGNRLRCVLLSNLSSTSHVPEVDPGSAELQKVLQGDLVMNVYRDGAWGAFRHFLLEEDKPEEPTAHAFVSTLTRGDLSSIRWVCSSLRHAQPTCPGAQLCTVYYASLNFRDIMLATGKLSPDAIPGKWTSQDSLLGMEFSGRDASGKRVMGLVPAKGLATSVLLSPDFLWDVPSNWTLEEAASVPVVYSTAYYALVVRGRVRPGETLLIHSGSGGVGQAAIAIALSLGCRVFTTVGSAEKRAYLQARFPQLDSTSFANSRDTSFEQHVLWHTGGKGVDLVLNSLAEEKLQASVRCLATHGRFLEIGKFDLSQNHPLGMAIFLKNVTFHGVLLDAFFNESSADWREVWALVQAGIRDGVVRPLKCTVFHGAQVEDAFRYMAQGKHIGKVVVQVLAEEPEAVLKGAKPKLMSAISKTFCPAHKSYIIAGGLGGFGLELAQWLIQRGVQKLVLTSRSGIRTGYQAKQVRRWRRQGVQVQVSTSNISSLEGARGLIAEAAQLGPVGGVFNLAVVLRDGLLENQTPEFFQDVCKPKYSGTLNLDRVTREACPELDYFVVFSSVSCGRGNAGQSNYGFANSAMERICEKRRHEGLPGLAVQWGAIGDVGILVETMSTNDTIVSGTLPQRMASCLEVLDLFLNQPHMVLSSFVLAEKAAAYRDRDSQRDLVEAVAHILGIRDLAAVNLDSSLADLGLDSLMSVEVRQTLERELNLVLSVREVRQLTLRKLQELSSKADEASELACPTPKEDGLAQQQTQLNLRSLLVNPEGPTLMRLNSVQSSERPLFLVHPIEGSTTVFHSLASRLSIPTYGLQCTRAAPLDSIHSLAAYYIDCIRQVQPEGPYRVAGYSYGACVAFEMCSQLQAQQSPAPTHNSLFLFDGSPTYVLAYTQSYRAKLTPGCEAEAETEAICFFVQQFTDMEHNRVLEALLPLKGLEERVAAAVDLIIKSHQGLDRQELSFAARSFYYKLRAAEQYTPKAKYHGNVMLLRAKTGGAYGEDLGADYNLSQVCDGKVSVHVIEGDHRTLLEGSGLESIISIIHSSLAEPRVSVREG
Chain of Broad substrate specificity ATP-binding cassette transporter ABCG2 (Homo sapiens) (Q9UNQ0 whole entry, looked up): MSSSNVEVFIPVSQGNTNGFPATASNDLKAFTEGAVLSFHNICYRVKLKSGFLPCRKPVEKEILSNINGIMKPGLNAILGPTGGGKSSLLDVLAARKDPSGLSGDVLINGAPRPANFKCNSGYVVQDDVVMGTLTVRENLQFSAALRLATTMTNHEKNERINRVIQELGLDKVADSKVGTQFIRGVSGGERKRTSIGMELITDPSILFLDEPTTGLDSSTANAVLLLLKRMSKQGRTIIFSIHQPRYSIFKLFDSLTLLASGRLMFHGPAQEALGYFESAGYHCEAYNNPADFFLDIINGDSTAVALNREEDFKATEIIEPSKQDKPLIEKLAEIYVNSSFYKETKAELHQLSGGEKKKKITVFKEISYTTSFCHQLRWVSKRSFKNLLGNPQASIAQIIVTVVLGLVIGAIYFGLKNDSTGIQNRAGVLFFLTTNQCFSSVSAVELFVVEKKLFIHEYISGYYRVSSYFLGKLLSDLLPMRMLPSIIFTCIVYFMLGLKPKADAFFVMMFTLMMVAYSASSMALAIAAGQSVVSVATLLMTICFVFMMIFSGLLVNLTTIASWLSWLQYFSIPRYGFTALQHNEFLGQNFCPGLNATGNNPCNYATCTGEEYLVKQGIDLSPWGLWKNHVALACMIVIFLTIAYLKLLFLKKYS

`CC(=O)OCCOCCOCCOC(C)=O`: the result in assay [1], in [2], in [3], in assay [4], in [5] and in assay [6] was inactive. Also, the compound was classed as inactive in [7], in assay [8], in assay [9], in assay [10], in assay [11] and in [12]. The result in assay [13], in assay [14], in [15], in [16] and in assay [17] was inactive.
On to `Cc1ccc(C(C)C)c(O)c1`, for which the compound was called inactive in assay [1], in [2], in assay [3], in assay [4], in [5] and in assay [6]. Further, the compound was called inactive in [7], in [8], in assay [9], in assay [10], in assay [11] and in assay [12]. The compound was called inactive in assay [13], in [14], in [15], in assay [18], in [16] and in assay [17].
As to `Cc1cccc(C)c1O`, the compound was called inactive in [1], in assay [2], in [3], in assay [4], in [5] and in assay [6]. Also, the compound was called inactive in assay [8], in [9], in [10], in assay [11], in [12] and in assay [13]. Also, the call in [14], in assay [16] and in assay [17] was inactive. Also, the AC50 in assay [7] is 50 µM (active).
On to `CCc1c(C(=O)NN2CCCCC2)nn(-c2ccc(Cl)cc2Cl)c1-c1ccc(Br)cc1`, for which the AC50 in assay [1] was 50 µM (active); in [2], 82.7 µM (active); in assay [4] it was 11.4 µM (active); in assay [5], 41 µM (active); in assay [6], 35.5 µM (active); in assay [7] it was 5.22 µM (active). The AC50 in assay [9] was 84.3 µM (active); in assay [10], 82.1 µM (active); in assay [12], 86.8 µM (active); in assay [13], 50 µM (active); in assay [16], 50 µM (active); in assay [17], 12.5 µM (active). Besides, the compound was classed as inactive in [3], in [19], in assay [11] and in assay [14].
